Experimental data: PubChem BioAssay AID1903 (Southern Research Specialized Biocontainment Screening …, 2009)
Several values for one entry are separate records, joined by “and”; a condition that tells them apart may be missing. Equal entries are not always repeated. Among all 310,000 compounds or so, about 1,200 (0.39%) were called active. The rule behind the calls is not given here. Not all results are given here. Potency and affinity values are given separately.

Target: Large T antigen (Simian virus 40) (UniProt P03070)
Test: SV40 large T antigen inhibitors, biochemical (AID 1903)
Conditions: SV40 large T antigen ATPase/helicase inhibition assay; at 20 µM; hits give high values

Large T antigen (Simian virus 40), sequence (P03070 whole entry, looked up): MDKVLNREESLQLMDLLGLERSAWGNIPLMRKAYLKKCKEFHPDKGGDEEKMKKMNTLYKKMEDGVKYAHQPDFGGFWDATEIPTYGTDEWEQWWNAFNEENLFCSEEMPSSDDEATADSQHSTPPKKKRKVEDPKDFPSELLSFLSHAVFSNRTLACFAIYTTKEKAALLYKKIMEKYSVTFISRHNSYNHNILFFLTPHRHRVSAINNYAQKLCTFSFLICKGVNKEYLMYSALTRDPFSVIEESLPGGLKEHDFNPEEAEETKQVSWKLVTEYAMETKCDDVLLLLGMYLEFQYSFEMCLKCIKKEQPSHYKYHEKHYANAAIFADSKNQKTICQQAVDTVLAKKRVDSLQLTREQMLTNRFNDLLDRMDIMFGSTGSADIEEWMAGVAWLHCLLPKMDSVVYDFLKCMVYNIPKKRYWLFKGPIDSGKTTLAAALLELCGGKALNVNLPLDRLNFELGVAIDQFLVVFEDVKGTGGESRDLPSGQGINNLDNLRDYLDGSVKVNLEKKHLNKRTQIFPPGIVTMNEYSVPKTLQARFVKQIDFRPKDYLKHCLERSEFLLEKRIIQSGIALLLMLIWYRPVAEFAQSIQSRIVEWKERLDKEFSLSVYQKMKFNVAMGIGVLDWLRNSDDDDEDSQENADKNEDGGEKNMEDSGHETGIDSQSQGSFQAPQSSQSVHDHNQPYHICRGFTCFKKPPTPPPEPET

inhibition, inactive:
Cc1cccc(CS(=O)(=O)Cc2ccc(C(=O)NC(C)c3ccccc3)o2)c1 (stereo not drawn) 2.72%
Cc1onc(-c2ccccc2)c1C(=O)Nc1ccc(S(=O)(=O)N2CCCC2)cc1 4.98%
COc1cc(/C=C/C(=O)CC(=O)/C=C/c2ccc(O)c(OC)c2)ccc1O 17.5%
N#C/C(=C\c1cccc(O)c1)C(=O)N1CCCCC1 13.5%
N#C/C(=C\c1ccc(O)c(Br)c1)C(=O)N1CCCCC1 9.59%
COc1ccc(C=C(C(C)=O)C(C)=O)cc1OC 16.2%
CC(=O)C1C(c2ccncc2)NC(=O)NC1(O)C(F)(F)F (stereo not drawn) 18.7%
Cn1/c(=N/NC(=O)c2ccccc2Br)sc2ccccc21 5.44%
CCOCCn1c(=NC(=O)CSCC(=O)Nc2cc(C)on2)sc2cc(OC)ccc21 -3.67%
Cc1ccc(S(=O)(=O)N(C)CC(=O)N2CCOCC2)cc1 0.93%
CCN(C=NC1=NN(c2cccc(C(F)(F)F)c2)CC1)CC 22.2%
OCCN(C=NC1=NN(c2cccc(C(F)(F)F)c2)CC1)CCO 29.5%
O=C(N/N=C/c1ccc2c(c1)OCO2)c1ccccn1 9.83%
Cc1ccc(S(=O)(=O)c2nc(-c3ccccc3Cl)oc2N(C)C)cc1 -3.31%
O=C(CCc1c[nH]c2ccccc12)OCC(=O)N1CCN(S(=O)(=O)c2ccccc2)CC1 10.9%
COc1cnc(-c2ccccn2)nc1Oc1ccccc1Cl 5.1%
COc1cnc(-c2ccccn2)nc1Oc1ccc(Cl)cc1 11.2%
Cc1c(C(=O)N2CCOCC2)c(S(=O)(=O)Nc2cccc(C#N)c2)c(C)n1C 5.47%
CCOc1cc(CNc2ccc(N3CCCC3)cc2)cc(Cl)c1OC 12.8%
CCOc1cc(CNc2ccc(N3CCOCC3)cc2)cc(Br)c1OCC 36.3%
CCOc1c(Cl)cc(CNc2ccc(N3CCCC3)cc2)cc1OC 21.6%
COc1cc(CNc2ccc(N3CCN(C(C)=O)CC3)cc2)ccc1OCc1ccc(F)cc1 19.5%
COc1cc(CNc2ccc(N3CCOCC3)cc2)cc(Br)c1OC 29.9%
CCOc1cc(C(=O)Nc2ccc(N3CCN(C(C)=O)CC3)cc2)cc(OCC)c1OCC -4.85%
COc1ccc(N(CC(=O)O)S(=O)(=O)c2cccnc2)cc1 9.79%
Cn1cnc(S(=O)(=O)N2CCN(C(c3ccc(F)cc3)c3ccc(F)cc3)CC2)c1 11.7%
COC(=O)c1ccc(C(=O)N2CCCC(Nc3ccc(F)c(F)c3)C2)cc1 (stereo not drawn) 13.5%
COc1cccc(NC(=S)NN=C2CCC(C(C)(C)C)CC2)c1 (stereo not drawn) 4.61%
CCOC(=O)/C(C#N)=C\c1ccc(O)c(OC)c1 36.3%
N#C/C(=C/c1ccc(O)c(O)c1)C(=O)NCc1ccc(Cl)cc1 35%
COc1cc(/C=C(\C#N)C(=O)c2c[nH]c3ccccc23)cc(OC)c1O 24.5%
N#C/C(=C\c1cccc(Cl)c1)C(=O)c1ccccc1 45.6%
O=S(=O)(c1ccc2oc3ccc(S(=O)(=O)N4CCCCC4)cc3c2c1)N1CCCCC1 -0.2%
CC1CCC(NC(=O)CNC(=O)Cc2cccc3ccccc23)CC1 (stereo not drawn) -1.39%
O=C1C2C3C=CC(C3)C2C(=O)N1CNc1ccc(O)cc1 (stereo not drawn) 37.4%
Cc1ccc(NCN2C(=O)C3C4C=CC(C4)C3C2=O)cc1 (stereo not drawn) 5.54%
CCN(CC)C(=O)COc1ccc2c(-c3ccc(OC)cc3)cc(=O)oc2c1 11.6%
Oc1cccc(/C=N/Nc2cc(N3CCOCC3)nc(N3CCOCC3)n2)c1 -5.16%
Oc1ccc(/C=N/Nc2cc(N3CCCC3)nc(N3CCCC3)n2)cc1O 42%
COc1cc(/C=C2\SC(=S)N(NS(=O)(=O)c3ccc(C)cc3)C2=O)cc(OC)c1OC 20.8%
CCOc1ccc(/C=C2\SC(=S)N(NS(=O)(=O)c3ccc(C)cc3)C2=O)cc1OC 31.2%
CCOc1cc(/C=C2\SC(=S)N(NC(=O)c3cccnc3)C2=O)ccc1O 33.1%
COc1cc(/C=C2\SC(=S)N(NC(=O)c3ccncc3)C2=O)ccc1O 31.8%
COc1cc(/C=C2\SC(=S)N(NS(=O)(=O)c3ccccc3)C2=O)cc(OC)c1OC 11.2%
CCOc1cc(/C=C2\SC(=S)N(NS(=O)(=O)c3ccccc3)C2=O)ccc1O 38.4%
CCCCNC(=O)C1CCCN1C(=O)Nc1ccccc1 (stereo not drawn) 4.68%
C=CCOCCN1C(=O)C2C3C=CC(C2C1=O)C1C2C(=O)N(CCOCC=C)C(=O)C2C31 (stereo not drawn) 7.04%
O=C(CSc1ccc(F)cc1)NNC(=O)c1ccccc1Br 7.8%
COc1ccc(CCN=C(N)NS(=O)(=O)c2ccc(C)c(C)c2)cc1 23.6%
CCOc1cc(C(=O)N2CCC3(CC2)NCCc2[nH]cnc23)cc(OCC)c1OCC 8.46%
O=C(OCc1ccc(Br)cc1)c1cnc(Cl)c(Cl)c1 6.01%
COCCNC(=O)c1ccc(C2SCC(=O)N2CCc2ccccc2)cc1 (stereo not drawn) 2.84%
COc1cccc(NC(=O)C2Cc3ccccc3CN2C(=O)c2ccco2)c1 (stereo not drawn) 10.4%
CCOc1ccc(N(CC(=O)NCc2ccccc2)C(=O)Cn2nnc(-c3ccc(C)o3)n2)cc1 3.98%
COc1ccc2cc3[n+](cc2c1OC)CCc1cc2c(cc1-3)OCO2 13.6% and 21.3%
COc1cc2c(cc1OC)-c1cc3ccc(OC)c(OC)c3c[n+]1CC2 10.3%
CCC1(CC)Cc2ccccc2C2=C(C(=O)N3CCCCC3)C(=O)C(=O)N21 3.53%
CSc1ccc(-c2nc(CSCC(=O)NCCCN3CCCC3=O)c(C)o2)cc1 8.19%
Cc1nsc(Nc2ccccc2)c1C#N 11.3%
FC(F)(F)c1ccccc1Nc1nccs1 3.87%
CCOC(=O)CC(NC(=O)CCc1c(C)nc2nc(C)nn2c1C)c1ccc(C)cc1 (stereo not drawn) 1.45%
CC(Oc1ccc2c(c1)oc(=O)c1ccccc12)C(=O)NCCN1CCOCC1 (stereo not drawn) 4.69%
O=C(CSc1ccc(Cl)cc1)NNC(=O)c1cccnc1 28.6%
O=c1nccc(N/N=C/c2ccccc2)[nH]1 2.59%
C#CCOCCOCCOCCNc1nc(N2CCN(C(=O)CCCCCCCCCCNC(=O)[C@H](CCCCN)n3cc(CCCC(=O)O)nn3)CC2)nc(N2CCN(C(=O)CCCCCCCCCCNC(=O)[C@H](CCCN=C(N)N)n3cc(C[C@@H](C)CC)nn3)CC2)n1 15.3%
C#CCOCCOCCOCCNc1nc(N2CCN(C(=O)CCCCCCCCCCNC(=O)[C@H](CO)n3cc(CCCSC)nn3)CC2)nc(N2CCN(C(=O)CCCCCCCCCCNC(=O)[C@H](CCCN=C(N)N)n3cc(C[C@@H](C)CC)nn3)CC2)n1 20.2%
C#CCOCCOCCOCCNc1nc(N2CCN(C(=O)CCCCCCCCCCNC(=O)[C@@H](CCSC)n3cc(CCO)nn3)CC2)nc(N2CCN(C(=O)CCCCCCCCCCNC(=O)[C@H]([C@@H](C)CC)n3cc(CCCCN=C(N)N)nn3)CC2)n1 5%
C#CCOCCOCCOCCNc1nc(N2CCN(C(=O)CCCCCCCCCCNC(=O)[C@H]([C@@H](C)CC)n3cc(CCCCN=C(N)N)nn3)CC2)nc(N2CCN(C(=O)CCCCCCCCCCNC(=O)[C@H](CO)n3cc(CCCCCN)nn3)CC2)n1 28.3%
C#CCOCCOCCOCCNc1nc(N2CCN(C(=O)CCCCCCCCCCNC(=O)[C@H](CCCCN)n3cc(CCO)nn3)CC2)nc(N2CCN(C(=O)CCCCCCCCCCNC(=O)[C@H](CCCCN)n3cc(C[C@@H](C)CC)nn3)CC2)n1 22.1%
C#CCOCCOCCOCCNc1nc(N2CCN(C(=O)CCCCCCCCCCNC(=O)[C@H](CO)n3cc(CCCCCN)nn3)CC2)nc(N2CCN(C(=O)CCCCCCCCCCNC(=O)[C@H](CCCN=C(N)N)n3cc(C[C@@H](C)CC)nn3)CC2)n1 36.3%
C#CCOCCOCCOCCNc1nc(N2CCN(C(=O)CCCCCCCCCCNC(=O)[C@H](CCCCN)n3cc(CCO)nn3)CC2)nc(N2CCN(C(=O)CCCCCCCCCCNC(=O)[C@H](CCCN=C(N)N)n3cc(C[C@@H](C)CC)nn3)CC2)n1 30.2%
C#CCOCCOCCOCCNc1nc(N2CCN(C(=O)CCCCCCCCCCNC(=O)[C@H](CCCCN)n3cc(C[C@@H](C)CC)nn3)CC2)nc(N2CCN(C(=O)CCCCCCCCCCNC(=O)[C@H](CCCN=C(N)N)n3cc(C[C@@H](C)CC)nn3)CC2)n1 35.8%
NS(=O)(=O)c1ccc(CCNC(=O)C(=O)Nc2cc3c4c(c2)CC(=O)N4CCC3)cc1 10.2%
CCN(C(=O)COC(=O)c1cncc(Br)c1)C1CCS(=O)(=O)C1 (stereo not drawn) 2.6%
CN(C)S(=O)(=O)c1cccc(COC(=O)c2ccc(Cl)cc2O)c1 4.75%
CCn1ccnc1CNC(=O)CC1C(=O)NCCN1Cc1ccc(OC)cc1OC (stereo not drawn) 8.33%
CC(OC(=O)c1ccc(NS(=O)(=O)c2cccs2)cc1)C(=O)N(C)C1CCCCC1 (stereo not drawn) 12.6%
O=C(NCCCO)c1ccc2[nH]c3c(c2c1)CCCC3 2.41%
